The values below come from ChEMBL document CHEMBL1157539, “Thousands of chemical starting points for antimalarial lead identification” (Nature, 2010).

Broadly, the Inhibition is the percentage by which the read-out fell short of the control.

Common to all, as to assay type: functional
For assay [1], the system named is Plasmodium falciparum. As to the kind of experiment: GSK_TCMDC: Inhibition of Plasmodium falciparum 3D7 in whole red blood cells, using parasite LDH activity as an index of growth. Test compounds present at 2uM.
For assay [2], the system named is Plasmodium falciparum. As to the kind of experiment: GSK_TCMDC: Inhibition of Plasmodium falciparum Dd2 in whole red blood cells, using parasite LDH activity as an index of growth. Test compounds present at 2uM.
In another assay the test system is HepG2. As to the kind of experiment: GSK_TCMDC: Percent inhibition of human HepG2 cell line. Test compounds present at 10uM.

Each structure is given as a SMILES string.

As for `CS(=O)(=O)N(c1ccccc1)c1cc(C(=O)N[C@@H](Cc2ccccc2)[C@H](O)CNC2CCCCC2)cc(N2CCCC2=O)c1`, the Inhibition in the assay with Plasmodium falciparum [1] turned out to be 100%; with Plasmodium falciparum [2], 97%; in the assay with HepG2 it was 8%.

As to `CC(C)(C)c1ccc(NC(=O)c2cccc(CN3CCCN(Cc4ccc(F)cc4)CC3)c2)cc1.O=C(O)C(F)(F)F`, the Inhibition in the assay with Plasmodium falciparum [1] was found to be 88%; in the assay on Plasmodium falciparum [2], 2%; in the assay on HepG2 it was 35%.

Take `CCOCCCn1c(=N)c(C(=O)NCc2ccc(F)cc2)cc2c(=O)n3cccc(C)c3nc21`: the Inhibition in the assay on Plasmodium falciparum [1] is given as 100%; in the assay on Plasmodium falciparum [2], 40%; in the assay on HepG2, 21%.

As to `O=C(O)C(F)(F)F.O=S(=O)(NCCN1CCCC1)c1ccc(-c2ccc(CNCc3ccsc3)cc2)cc1`, the Inhibition in the assay with Plasmodium falciparum [1] stood at 95%; in the assay with Plasmodium falciparum [2], 36%; in the assay on HepG2, 44%.

As to `C=CCOC(=O)N1CCC(CNCc2ccc(-c3cccc(-c4nc5ccccc5[nH]4)c3)cc2)C1.O=C(O)C(F)(F)F` (configuration not stated), the Inhibition with Plasmodium falciparum [1] stood at 100%; in the assay on Plasmodium falciparum [2], 50%; in the assay on HepG2, 39%.

For `CCNc1cc(C(=O)N[C@@H](Cc2ccccc2)[C@H](O)CN[C@@H](C)c2cccc(OC)c2)cc(N2CCCC2=O)c1.O=CO`, the Inhibition with Plasmodium falciparum [1] worked out at 95%; in the assay with Plasmodium falciparum [2], 65%; in the assay with HepG2, 5%.

Regarding `COc1cc(C2CCN(CCCCNC(=O)c3ccc(NC(=O)c4cc(C(F)(F)F)cc(C(F)(F)F)c4)cc3)CC2)ccc1OC(C)C`, the results for the Inhibition in the assay with Plasmodium falciparum [1], in the assay on Plasmodium falciparum [2] and in the assay on HepG2 were 100%, 100% and 21%, respectively.

For the compound `C#C[C@H]1O[C@@H](n2cnc3c(Nc4cc(Br)cc(C(F)(F)F)c4)ncnc32)[C@H](O)[C@@H]1O`, the results for the Inhibition in the assay on Plasmodium falciparum [1], in the assay with Plasmodium falciparum [2] and in the assay on HepG2 were 94%, 56% and 21%, respectively.

Consider `O=c1cc(NCCCNCc2cc(Cl)cc(Cl)c2OCc2ccccc2)[nH]c2ccccc12`, for which the Inhibition in the assay on Plasmodium falciparum [1] stood at 91%; in the assay with Plasmodium falciparum [2], 50%; with HepG2, 0%.

Consider `O=C(/C=C/c1ccc(Cl)c(Cl)c1)NCCCN1CCC(c2c[nH]c3ccccc23)CC1`, for which the figures for the Inhibition in the assay with Plasmodium falciparum [1], in the assay on Plasmodium falciparum [2] and in the assay on HepG2 were 90%, 5% and 48%, respectively.

Consider `CC(C)(C)[C@@H](Nc1ccc(C#N)c2ccccc12)C(=O)NC1(Cc2ccc(O)c(Br)c2)CCCC1`, for which the Inhibition was 84% with Plasmodium falciparum [1], 16% in the assay with Plasmodium falciparum [2] and 2% with HepG2.

Take `O=C(NC1CCN(Cc2ccccc2)CC1)c1ccc(-c2nc3cc(Cl)c(F)cc3[nH]2)cc1`: the Inhibition was found to be 100% in the assay with Plasmodium falciparum [1], 100% in the assay on Plasmodium falciparum [2] and 13% in the assay on HepG2.

Turning to `CCCCCn1c(Sc2ccc(C#N)c([N+](=O)[O-])c2)nnc1-c1cccs1`, the Inhibition with Plasmodium falciparum [1] is recorded as 91%; in the assay with Plasmodium falciparum [2], 38%; in the assay with HepG2, 19%.

For the compound `Br.COc1ccccc1CCCON1C(=N)N=C(N)NC1(C)C`, the Inhibition with Plasmodium falciparum [1] was 95%; in the assay on Plasmodium falciparum [2] it was 92%; with HepG2, 68%.

Regarding `CC1(CCc2ccccc2)N=C(N)N=C(N)C1c1ccc(Cl)c(Cl)c1.Cl` (configuration not stated), the Inhibition in the assay with Plasmodium falciparum [1] is given as 98%; with Plasmodium falciparum [2], 39%; in the assay on HepG2 it was 19%.

For the compound `Fc1cccc(Nc2nc(NCc3ccc(OCc4ccccc4)cc3)nc(Nc3cccc(F)c3)n2)c1`, the Inhibition in the assay on Plasmodium falciparum [1] turned out to be 84%; with Plasmodium falciparum [2] it was 14%; in the assay on HepG2, 5%.

As to `CC12CCC(=O)N1C(C(=O)Nc1cccc(C(=O)Nc3cccc(C(F)(F)F)c3)c1)CS2` (configuration not stated), the Inhibition in the assay with Plasmodium falciparum [1] is 92%; in the assay on Plasmodium falciparum [2], 89%; in the assay on HepG2, 6%.

On to `CC(c1cccc(Nc2nccc(-c3c(-c4cccc(NC(=O)c5c(F)cccc5F)c4)nn4ncccc34)n2)c1)S(C)(=O)=O` (configuration not stated), for which the Inhibition in the assay with Plasmodium falciparum [1] is listed as 98%; in the assay with Plasmodium falciparum [2], 98%; in the assay on HepG2, 79%.

As to `Cc1ccccc1C1CCN(C2CCC(NC(=O)c3cc(-c4ccccc4)oc3C)CC2)CC1` (configuration not stated), the Inhibition was determined as 100% in the assay on Plasmodium falciparum [1], 32% in the assay with Plasmodium falciparum [2] and 46% in the assay with HepG2.

Take `Cc1cccc2nc(-c3ccc(-c4ccc(CN5CCCC5CN)cc4)cc3)[nH]c12.O=C(O)C(F)(F)F` (configuration not stated): the Inhibition with Plasmodium falciparum [1] was 99%; with Plasmodium falciparum [2], 65%; in the assay with HepG2 it was 28%.

Consider `COc1cccc(CNC(=O)NC2CCN(c3ccnc(Nc4ccc(F)cc4)n3)C2)c1` (configuration not stated), for which the Inhibition in the assay with Plasmodium falciparum [1] amounted to 94%; in the assay with Plasmodium falciparum [2], 64%; with HepG2 it was 20%.

For `Cc1cccc2nc(-c3ccc(-c4ccc(CN5CCN(c6ccncc6)CC5)cc4)s3)[nH]c12.O=C(O)C(F)(F)F`, the Inhibition in the assay with Plasmodium falciparum [1] was 100%; in the assay on Plasmodium falciparum [2] it was 98%; in the assay on HepG2, 85%.

For `CC(C)c1ccc(OCC(O)CN(C)C(C)C(O)c2ccccc2)c(Br)c1.Cl` (configuration not stated), the Inhibition with Plasmodium falciparum [1] is recorded as 95%; with Plasmodium falciparum [2], 97%; in the assay on HepG2, 36%.

On to `Cc1nnc2c(N(C(=O)NCCc3ccccc3)C(=O)NCCc3ccccc3)cc3cc(Cl)ccc3n12`, for which the Inhibition with Plasmodium falciparum [1] is on record as 91%; with Plasmodium falciparum [2], 34%; with HepG2 it was 0%.

For `CC1=C(C(=O)Nc2cc3cn[nH]c3cc2F)C(c2cccc(O)c2F)CC(=O)N1` (configuration not stated), the Inhibition in the assay with Plasmodium falciparum [1] stood at 97%; in the assay with Plasmodium falciparum [2], 98%; with HepG2 it was 1%.

For `CCc1ccnc2c(N3CCCC3=O)cc(C(=O)N[C@@H](Cc3ccccc3)[C@H](O)CNC3CCOCC3)cc12.O=CO`, the values for the Inhibition in the assay on Plasmodium falciparum [1], with Plasmodium falciparum [2] and in the assay on HepG2 were 99%, 98% and 2%, respectively.

For the compound `Cl.c1cc2[nH]c(CCCCc3nc4cc(C5=N[C@H]6CCCC[C@H]6N5)ccc4[nH]3)nc2cc1C1=N[C@H]2CCCC[C@H]2N1`, the Inhibition with Plasmodium falciparum [1] is 90%; in the assay with Plasmodium falciparum [2] it was 88%; in the assay with HepG2, 5%.

For `NC(=O)c1cc2nc(NC3CCC3)nc(Nc3cccc4[nH]ncc34)c2[nH]1.O=CO`, the Inhibition stood at 100% in the assay with Plasmodium falciparum [1], 62% in the assay on Plasmodium falciparum [2] and 9% in the assay on HepG2.

In the case of `CN1CCC(C(=O)N(Cc2ccc(-c3ccc(CNCCc4ccccc4)cn3)cc2)Cc2cccc(F)c2)CC1.O=C(O)C(F)(F)F`, the Inhibition is 90% in the assay on Plasmodium falciparum [1], 80% in the assay on Plasmodium falciparum [2] and 30% in the assay with HepG2.
